From PubChem BioAssay AID504834 (National Center for Advancing Translational Sciences (NCATS), 2011) come the findings set out here.

The campaign covered roughly 320,000 compounds. About 22,000 (6.9%) were called active. Another 27% or so got no clear call; they are omitted. What follows is part of a selection rich in actives, with near analogues and random picks from the rest. A number with no mark means an inactive call. Calls follow the shape of the dose curve; as a rule, active = well fitted inhibition curve with a large enough effect; inconclusive = small, poorly fitted or top-dose-only effect, or another doubt; inactive = no such curve, though single readings can be large or run the other way.
% is scaled to controls: 0 for no effect and ±100 for the full control effect; potency is read from the fitted curve at half-maximal effect.

The assay in a line: Primary qHTS for delayed death inhibitors of the malarial parasite plastid, 96 hour incubation. As to conditions: P. falciparum luciferase reporter growth; series mostly up to 28.7 µM; activity change, negative = inhibition: at the top concentration. The gist of the method:
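Two parasite generations (96 h, 37 C, 5% CO2) of compound exposure in infected erythrocytes (0.05% parasitemia, 2% hematocrit). Luciferase-reporter P. falciparum; decreased luminescence indicates inhibited growth, aimed at apicoplast-acting delayed death.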
(Quantitative high-throughput screening tests each substance at several concentrations.)
For `O=C(CNC(=O)c1ccc(Br)o1)NCC1CCCO1` (centres undefined), the “activity change, negative = inhibition” value was 9.93%. For `CCN(CC(=O)Nc1ccccc1C(=O)NC1CC1)Cc1cccs1`, the “activity change, negative = inhibition” value was 11.3%.

As to `C#CCOCCOCCOCCNc1nc(N2CCN(C(=O)CCCCCCCCCCNC(=O)Cn3cc(CCCCCN)nn3)CC2)nc(N2CCN(C(=O)CCCCCCCCCCNC(=O)[C@H](CO)n3cc(CCCSC)nn3)CC2)n1`, the Potency is 1470 nM (active). In the case of `COc1ccc(CNC(=O)C(c2ccc(O)cc2)N(Cc2ccco2)C(=O)c2snc(C(N)=O)c2N)cc1` (centres undefined), the “activity change, negative = inhibition” value is -9.26%. Consider `COc1cccc(NC(=O)CN(C)C(=O)/C=C/c2cn(-c3ccccc3)nc2-c2cccs2)c1`, for which the “activity change, negative = inhibition” value is 3.17%. On to `O=C(O)CCC(=O)N(Cc1ccccc1)Cc1ccccc1`, for which the “activity change, negative = inhibition” value was -11.1%. Consider `Cc1ccc(S(=O)(=O)N2CCC(Oc3ccc(-n4cnnn4)cc3)CC2)cc1`, for which the “activity change, negative = inhibition” value was 76.6%. For the molecule `Cc1ccc(C(=O)C[n+]2cc(-c3ccccc3)n3c2CCCCC3)cc1`, the Potency is 415 nM (active). With `C#CCOCCOCCOCCNc1nc(N2CCN(C(=O)CCCCCCCCCCNC(=O)[C@H](CCCCN)n3cc(C)nn3)CC2)nc(N2CCN(C(=O)CCCCCCCCCCNC(=O)[C@H](CO)n3cc(CCCSC)nn3)CC2)n1`, the Potency was 294 nM (active). In the case of `Cc1ccc(-c2c[n+](CC(=O)Nc3ccccc3)c3n2CCC3)cc1`, the Potency is 3700 nM (active). For the molecule `COc1cccc(C(=O)OCc2cc(=O)oc3c(C)c(C)ccc23)c1OC`, the “activity change, negative = inhibition” value is 33.8%. For the molecule `Cc1ccc(NC(=O)NC(=O)c2ccccc2)cc1F`, the “activity change, negative = inhibition” value is 9.94%.

Consider `COc1cccc(CNC(=O)c2cccnc2Sc2ccc(Cl)cc2)c1`, for which the “activity change, negative = inhibition” value is -1.02%. For the molecule `CCS(=O)(=O)C1=NSC2=NC(=O)/C(=C\c3ccc(OS(=O)(=O)c4ccccc4)cc3)C(=N)N21`, the “activity change, negative = inhibition” value is -0.896%.

With `C/C(=N\Nc1ccc(S(N)(=O)=O)cc1[N+](=O)[O-])c1cccs1`, the “activity change, negative = inhibition” value was 7.59%. Regarding `COc1ccc(-c2nnc(NC(=O)CS(=O)(=O)c3ccc(Cl)cc3)o2)c(OC)c1`, the Potency is 8280 nM (active). With `CC(=O)c1ccc(NC(=O)CCNS(=O)(=O)c2cc(Br)cnc2N)cc1`, the “activity change, negative = inhibition” value is 20.4%.

As to `CC(C)(Oc1ccc(Cl)cc1)C(=O)OCC(=O)NCCc1ccc(S(N)(=O)=O)cc1`, the “activity change, negative = inhibition” value was 9.46%. `O=C(OC(C(=O)NC1CCCC1)c1ccc(F)cc1)c1ccno1` (centres undefined): the “activity change, negative = inhibition” value is 13.4%. `O=C(N/N=C/C=C/c1ccccc1)C1CC1(c1ccccc1)c1ccccc1` (centres undefined): the Potency was 10400 nM (active).

As for `Cc1ccc2c(C)c(C(=O)N(C)Cc3ccncn3)oc2c1C`, the “activity change, negative = inhibition” value is 74.4%. In the case of `CC(=O)N1c2ccc(S(=O)(=O)N3CCC(C(=O)NC4CCCCC4C)CC3)cc2CC1C` (centres undefined), the “activity change, negative = inhibition” value was -7.95%.

Regarding `CC(NC(=O)CSc1nc2c(cc1C#N)CN(C)CC2)c1ccccc1` (centres undefined), the “activity change, negative = inhibition” value is 58.3%. On to `CSc1ccc(Cl)c(C(=O)OCC(=O)N2CCNC2=O)c1`, for which the “activity change, negative = inhibition” value is -21.6%. The same measure, in the same setting: the same measure for `Cc1ccc(NC(=O)Cc2nnc(SCC(=O)Nc3nncs3)n2C)cc1`: -28.1%; for `O=C(N/N=C/c1ccccc1O)C1CCCC1`: -102%.

As to `CCCc1cc(=O)oc2c(C)c(OCC(=O)Nc3ccccn3)ccc12`, the “activity change, negative = inhibition” value was -40.6%. On to `CCC(=O)Nc1ccccc1N1CCN(S(C)(=O)=O)CC1`, for which the “activity change, negative = inhibition” value was 18.3%. For `COc1ccc(CS(=O)/C(Cl)=C(/Cl)C(=O)Nc2ccc(OC)nc2)cc1` (centres undefined), the Potency was 2940 nM (active). For the molecule `O=C(Nc1ncccc1O)c1ccc(C(=O)c2ccccc2)cc1`, the Potency is 928 nM (active). Take `COc1ccc(OC)c(/C(C)=N\NC(=O)c2cc3cc(Cl)ccc3n2C)c1`: the “activity change, negative = inhibition” value was 0%. On the same count and under the same terms, the same measure for `CC(=O)N1CCC(N(C(=O)Nc2ccc(Cl)cc2)C(C)C)CC1`: -2.03%. Take `O=C(O)Cc1csc(NC(=O)CSc2nnnn2-c2ccc(O)cc2)n1`: the “activity change, negative = inhibition” value is 19.6%. Consider `O=C(OCc1ccc([N+](=O)[O-])cc1)C1CC(=O)N(Cc2ccccc2Cl)C1` (centres undefined), for which the “activity change, negative = inhibition” value was 58.7%.

For the molecule `Cc1c(Cl)cccc1NC(=O)NCCCN1CCCC1=O`, the “activity change, negative = inhibition” value was -15.2%. On to `COCC(C)OC(=O)c1c(N)n(CCCN2CCOCC2)c2nc3ccccc3nc12` (centres undefined), for which the “activity change, negative = inhibition” value is -41.3%.

With `CCOC(=O)c1[nH]c2c(c1-c1ccccc1)C(=O)CC(c1ccc(Cl)cc1)C2` (centres undefined), the Potency was 9280 nM (active). In the case of `O=C(CCCN1C(=O)/C(=C\c2ccccc2)SC1=S)Nc1ccccc1O`, the “activity change, negative = inhibition” value is -24.2%.

As to `CCc1ccc(NC(=O)CS(=O)CC(=O)N2CCN(c3ccccc3F)CC2)cc1` (centres undefined), the “activity change, negative = inhibition” value was 10.1%. Turning to `NCC(=O)c1cccc2ccc[n+]([O-])c12`, the “activity change, negative = inhibition” value is 36.4%. As for `C#CCOCCOCCOCCNc1nc(N2CCN(C(=O)CCCCCCCCCCNC(=O)[C@H]([C@@H](C)CC)n3cc(CCCCN=C(N)N)nn3)CC2)nc(N2CCN(C(=O)CCCCCCCCCCNC(=O)[C@H](CO)n3cc(CCCSC)nn3)CC2)n1`, the Potency is 370 nM (active). In the case of `C/C=C/c1ccc(OCCOc2ccc(C=O)cc2OC)c(OC)c1`, the “activity change, negative = inhibition” value was -8.36%. On the same count and under the same terms, the same measure for `O=C(COc1ccc(F)cc1)N(CC1=CCS(=O)(=O)C1)c1ccccc1`: 8.32%. As to `O=C(Cc1ccccc1F)NC1CCSc2ccccc21` (centres undefined), the “activity change, negative = inhibition” value is -14.4%. Regarding `CCOC(=O)C1CCN(C(=O)Cn2nc(C)c3c(C)n(-c4ccccc4)nc3c2=O)CC1`, the “activity change, negative = inhibition” value was 62.5%. On to `CCCn1cc(S(=O)(=O)c2ccc(C)cc2)c(=O)c2cc(OCC)ccc21`, for which the “activity change, negative = inhibition” value is 32.7%.

Turning to `O=C(Nc1ncccc1O)c1ccc(S(=O)(=O)N2CCCC2)cc1`, the Potency was 2080 nM (active). In the case of `C#CCOCCOCCOCCNc1nc(N2CCN(C(=O)[C@H](C(C)C)n3cc(CCO)nn3)CC2)nc(N2CCN(C(=O)[C@H](C(C)C)n3cc(CCO)nn3)CC2)n1`, the “activity change, negative = inhibition” value was -0.171%. For the molecule `CCN(CC)C(=O)C1CCC(C)(C(=O)O)C1(C)C` (centres undefined), the “activity change, negative = inhibition” value was -17%. The same measure, in the same setting: the same measure for `Cc1ccc(OCCNC(=O)CCNS(=O)(=O)c2ccc(Br)cc2)cc1`: 71.1%. As to `CCc1noc(C)c1C(=O)NNC(=O)c1ccc(F)cc1`, the “activity change, negative = inhibition” value was 12.7%. With `O=C(O)c1ccccc1-c1ccccc1C(=O)Nc1ccccc1Br`, the “activity change, negative = inhibition” value was -27.2%. For `COc1ccc(C)cc1N(CC(=O)NC(C)c1ccccc1)S(C)(=O)=O` (centres undefined), the “activity change, negative = inhibition” value is 169%.

`O=C(Nc1ncccc1O)c1ccc(S(=O)(=O)N2CCCCCC2)cc1`: the Potency is 5220 nM (active).
